Measured values: PubChem BioAssay (EPA / NIEHS)
Activity calls are given as the source filed them. How the source made its calls: active means hit-call score of the fitted dose curve at least 0.9, where 1 is the maximum; inactive means score below 0.9.

Columns and labels:
Conditions in all cases: mRNA level, 48 h; actives raise or lower the signal
CYP2C8 (gene 1558) = assay: LTEA_HepaRG_CYP2C8: Life Technologies and Expression Analysis (LTEA) Assay for CYP2C8 using HepaRG (AID 2283483)
In short: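 Differentiated HepaRG cells in serum-free induction medium exposed 48 h in duplicate to 8 half-log concentrations from 100 uM in 0.5% DMSO. CYP2C8 mRNA by qRT-PCR normalized to ACTB, GAPDH, POLR2A; bidirectional fit versus DMSO.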

CYP2C9 (gene 1559) = assay: LTEA_HepaRG_CYP2C9: Life Technologies and Expression Analysis (LTEA) Assay for CYP2C9 using HepaRG (AID 2283484)
In short: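 Differentiated human HepaRG cells in serum-free induction medium were exposed 48 h to chemicals in 8-point half-log series from 100 uM (0.5% DMSO), in duplicate. CYP2C9 mRNA was measured by qRT-PCR, normalized to ACTB/GAPDH/POLR2A, with bidirectional fitting versus DMSO.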

CYP2E1 (gene 1571) = assay: LTEA_HepaRG_CYP2E1: Life Technologies and Expression Analysis (LTEA) Assay for CYP2E1 using HepaRG (AID 2283485)
In short: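 HepaRG cells in serum-free induction medium exposed 48 h to test chemicals, 8 half-log concentrations up to 100 uM in 0.5% DMSO, duplicate. CYP2E1 mRNA by qRT-PCR, normalized to ACTB, GAPDH, POLR2A; bidirectional fit versus DMSO.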

CYP4A11 (gene 1579) = assay: LTEA_HepaRG_CYP4A11: Life Technologies and Expression Analysis (LTEA) Assay for CYP4A11 using HepaRG (AID 2283486)
In short: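 HepaRG, 48 h chem exposure, 8 conc (100 uM top, half-log), 0.5% DMSO vehicle; qRT-PCR readout, housekeeping-gene normalized; bidirectional curve fit vs DMSO baseline.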

[1] = read-out: Cytochrome P450 3A4 (Homo sapiens) (UniProt P08684); assay: LTEA_HepaRG_CYP3A4: Life Technologies and Expression Analysis (LTEA) Assay for CYP3A4 using HepaRG (AID 2283487)
In short: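 Differentiated HepaRG cells, plated 48 h, then dosed 48 h in serum-free induction medium with 0.5% DMSO, 8 half-log concentrations up to 100 uM, duplicate. CYP3A4 mRNA by qRT-PCR, normalized to ACTB/GAPDH/POLR2A; bidirectional fit versus DMSO.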

[2] = read-out: DNA damage-inducible transcript 3 (DDIT3), DDIT3 (gene 1649); assay: LTEA_HepaRG_DDIT3: Life Technologies and Expression Analysis (LTEA) Assay for DNA damage-inducible transcript 3 (DDIT3) using HepaRG (AID 2283488)
In short: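 Differentiated human HepaRG cells in serum-free induction medium were exposed in duplicate for 48 h to 8 concentrations (top 100 uM, half-log steps, 0.5% DMSO). DDIT3 mRNA measured by TaqMan qRT-PCR, normalized to ACTB/GAPDH/POLR2A; bidirectional fit versus DMSO.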

[3] = read-out: Pro-epidermal growth factor (Homo sapiens) (UniProt P01133); assay: LTEA_HepaRG_EGF: Life Technologies and Expression Analysis (LTEA) Assay for Epidermal growth factor (EGF) using HepaRG (AID 2283489)
In short: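 HepaRG, 48 h dosing, 100 uM top, half-log x8, 0.5% DMSO. Readout: TaqMan qRT-PCR (Fluidigm array), housekeeping-normalized. Gain or loss of signal fit vs DMSO.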

[4] = read-out: Early growth response protein 1 (EGR1) transcription factor, EGR1 (gene 1958); assay: LTEA_HepaRG_EGR1: Life Technologies and Expression Analysis (LTEA) Assay for Early growth response protein 1 (EGR1) transcription factor using HepaRG (AID 2283490)
In short: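 Differentiated HepaRG cells in serum-free induction medium exposed 48 hours, duplicate, to 8 half-log concentrations up to 100 uM in 0.5% DMSO. EGR1 mRNA measured by TaqMan qRT-PCR, normalized to ACTB, GAPDH, POLR2A; bidirectional fit versus DMSO.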

[5] = read-out: Ezrin (EZR), EZR (gene 7430); assay: LTEA_HepaRG_EZR: Life Technologies and Expression Analysis (LTEA) Assay for Ezrin (EZR) using HepaRG (AID 2283491)
In short: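 EZR transcript levels came from Fluidigm qRT-PCR and were normalized to three housekeeping genes after 48 h chemical exposure of HepaRG cells. Dosing used an 8-point half-log series with a 100 uM top concentration in 0.5% DMSO, tested in duplicate; both directions were fitted versus vehicle.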

[6] = read-out: Cytochrome P450 3A7 (Homo sapiens) (UniProt P24462); assay: LTEA_HepaRG_CYP3A7: Life Technologies and Expression Analysis (LTEA) Assay for CYP3A7 using HepaRG (AID 2283492)
In short: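 Human HepaRG liver cells, 48 h post-plating, switched to serum-free induction medium and exposed in duplicate for 48 h. Dosing: 100 uM top, half-log dilutions, 8 points, 0.5% DMSO vehicle. Read-out: CYP3A7 mRNA, gain or loss fitted against DMSO baseline.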

CYP3A5 (gene 1577) = assay: LTEA_HepaRG_CYP3A5: Life Technologies and Expression Analysis (LTEA) Assay for CYP3A5 using HepaRG (AID 2283493)
In short: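 Differentiated HepaRG cells in serum-free induction medium were dosed 48 h with test chemicals (8-point half-log series, top 100 uM, 0.5% DMSO, duplicate). CYP3A5 mRNA measured by qRT-PCR, normalized to ACTB, GAPDH, POLR2A; bidirectional fit versus DMSO.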

[7] = read-out: Fatty Acid-Binding Protein 1 (FABP1), FABP1 (gene 2168); assay: LTEA_HepaRG_FABP1: Life Technologies and Expression Analysis (LTEA) Assay for Fatty Acid-Binding Protein 1 (FABP1) using HepaRG (AID 2283494)
In short: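 Differentiated human HepaRG cells exposed 48 h in serum-free induction medium to eight half-log concentrations up to 100 uM (0.5% DMSO), duplicate. FABP1 mRNA by qRT-PCR, normalised to ACTB, GAPDH, POLR2A; bidirectional fitting against DMSO.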

[8] = read-out: Cytochrome P450 4A22 (Homo sapiens) (UniProt Q5TCH4); assay: LTEA_HepaRG_CYP4A22: Life Technologies and Expression Analysis (LTEA) Assay for Cytochrome P450 4A22 (CYP4A22) using HepaRG (AID 2283495)
In short: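 Readout is CYP4A22 transcript induction or loss, quantified by qRT-PCR and normalized to ACTB, GAPDH and POLR2A. Human HepaRG cells receive test chemicals for 48 h at eight half-log concentrations from 100 uM in 0.5% DMSO.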

[9] = read-out: Cytochrome P450 7A1 (Homo sapiens) (UniProt P22680); assay: LTEA_HepaRG_CYP7A1: Life Technologies and Expression Analysis (LTEA) Assay for Cytochrome P450 7A1 (CYP7A1) using HepaRG (AID 2283496)
In short: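 Gene expression endpoint in human HepaRG liver cells treated for 48 h with test chemicals (up to 100 uM, 0.5% DMSO). Values come from bidirectional concentration-response fitting versus DMSO.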

[10] = read-out: Glutathione S-Transferase (GSTA2), GSTA2 (gene 2939); assay: LTEA_HepaRG_GSTA2: Life Technologies and Expression Analysis (LTEA) Assay for Glutathione S-Transferase (GSTA2) using HepaRG (AID 2283497)
In short: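 Differentiated human HepaRG cells were exposed in duplicate for 48 h in serum-free induction medium, 8 points from 100 uM top in half-log steps, 0.5% DMSO. GSTA2 mRNA was measured by TaqMan qRT-PCR, normalized to ACTB, GAPDH and POLR2A; bidirectional fit versus DMSO.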

[11] = read-out: Glutamate-cysteine ligase catalytic (GCLC), GCLC (gene 2729); assay: LTEA_HepaRG_GCLC: Life Technologies and Expression Analysis (LTEA) Assay for Glutamate-cysteine ligase catalytic (GCLC) using HepaRG (AID 2283498)
In short: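 Differentiated HepaRG cells exposed 48 h in serum-free induction medium, eight-point half-log series topping at 100 uM in 0.5% DMSO, duplicates. GCLC mRNA by qRT-PCR normalized to ACTB, GAPDH and POLR2A, fitted bidirectionally versus DMSO.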

[12] = read-out: growth arrest and DNA damage 45 (GADD45G), GADD45G (gene 10912); assay: LTEA_HepaRG_GADD45G: Life Technologies and Expression Analysis (LTEA) Assay for growth arrest and DNA damage 45 (GADD45G) using HepaRG (AID 2283499)
In short: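 Gain or loss of GADD45G mRNA, quantified by TaqMan qRT-PCR against three housekeeping genes, is fitted in both directions relative to 0.5% DMSO. Human HepaRG cultures receive test chemical for 48 h at up to 100 uM.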

[13] = read-out: Glutamate-cysteine ligase regulatory (GCLM), GCLM (gene 2730); assay: LTEA_HepaRG_GCLM: Life Technologies and Expression Analysis (LTEA) Assay for Glutamate-cysteine ligase regulatory (GCLM) using HepaRG (AID 2283500)
In short: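 Differentiated human HepaRG cells exposed 48 h in serum-free induction medium to 8-point half-log concentrations (top 100 uM, 0.5% DMSO), in duplicate. GCLM mRNA quantified by qRT-PCR, normalized to ACTB, GAPDH, POLR2A; bidirectional fitting versus DMSO.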

[14] = read-out: Heat shock 70 kDa protein 1 (HSPA1A), gene 3303; assay: LTEA_HepaRG_HSPA1A: Life Technologies and Expression Analysis (LTEA) Assay for Heat shock 70 kDa protein 1 (HSPA1A) using HepaRG (AID 2283502)
In short: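 Differentiated human HepaRG cells in serum-free induction medium were exposed in duplicate for 48 h to eight concentrations (top 100 uM, half-log steps, 0.5% DMSO). HSPA1A mRNA was quantified by qRT-PCR, normalized to ACTB, GAPDH and POLR2A, and fitted bidirectionally against DMSO.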

[15] = read-out: Glutathione S-transferase M3 (GSTM3), GSTM3 (gene 2947); assay: LTEA_HepaRG_GSTM3: Life Technologies and Expression Analysis (LTEA) Assay for Glutathione S-transferase M3 (GSTM3) using HepaRG (AID 2283501)
In short: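 HepaRG, plated 48 h, then serum-free induction medium; test chemical 48 h, duplicate; 100 uM top, half-log x8, 0.5% DMSO. Read-out: GSTM3 mRNA (TaqMan qRT-PCR, Fluidigm array). Bidirectional fit vs DMSO.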

Measured: AC50

Cytochrome P450 3A7 (Homo sapiens), sequence (P24462 whole entry, looked up): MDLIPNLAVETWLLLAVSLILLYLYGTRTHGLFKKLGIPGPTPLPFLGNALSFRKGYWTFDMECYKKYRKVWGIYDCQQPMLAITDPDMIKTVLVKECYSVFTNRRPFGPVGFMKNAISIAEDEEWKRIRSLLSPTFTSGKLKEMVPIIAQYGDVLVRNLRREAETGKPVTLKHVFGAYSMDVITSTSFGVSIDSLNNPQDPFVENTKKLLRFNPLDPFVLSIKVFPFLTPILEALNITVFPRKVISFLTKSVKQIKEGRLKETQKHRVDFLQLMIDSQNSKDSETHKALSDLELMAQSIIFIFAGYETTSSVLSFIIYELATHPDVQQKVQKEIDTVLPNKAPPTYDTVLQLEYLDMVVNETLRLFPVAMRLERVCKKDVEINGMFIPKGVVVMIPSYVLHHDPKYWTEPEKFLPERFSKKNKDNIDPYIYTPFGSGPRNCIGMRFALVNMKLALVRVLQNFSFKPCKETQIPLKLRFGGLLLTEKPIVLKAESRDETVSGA
Cytochrome P450 3A4 (Homo sapiens), sequence (P08684 whole entry, looked up): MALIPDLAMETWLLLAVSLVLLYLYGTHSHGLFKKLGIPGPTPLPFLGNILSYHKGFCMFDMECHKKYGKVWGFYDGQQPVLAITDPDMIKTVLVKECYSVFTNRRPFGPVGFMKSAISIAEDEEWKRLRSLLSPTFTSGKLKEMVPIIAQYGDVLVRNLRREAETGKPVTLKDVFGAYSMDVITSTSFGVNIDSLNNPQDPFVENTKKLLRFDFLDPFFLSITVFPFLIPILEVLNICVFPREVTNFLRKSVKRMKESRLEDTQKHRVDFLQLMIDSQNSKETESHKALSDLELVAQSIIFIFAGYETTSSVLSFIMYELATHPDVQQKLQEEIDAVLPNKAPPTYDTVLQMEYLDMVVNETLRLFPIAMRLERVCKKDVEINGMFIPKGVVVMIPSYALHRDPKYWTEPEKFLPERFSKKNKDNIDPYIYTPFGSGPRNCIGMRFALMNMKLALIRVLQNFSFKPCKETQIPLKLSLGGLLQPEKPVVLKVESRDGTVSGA

CC[C@H](C)[C@H]1O[C@]2(C=C[C@@H]1C)C[C@@H]1C[C@@H](C/C=C(\C)[C@@H](O[C@H]3C[C@H](OC)[C@@H](O[C@H]4C[C@H](OC)[C@@H](NC)[C@H](C)O4)[C@H](C)O3)[C@@H](C)/C=C/C=C3\CO[C@@H]4[C@H](O)C(C)=C[C@@H](C(=O)O1)[C@]34O)O2
active: CYP2E1 (gene 1571) 5.32 µM | CYP4A11 (gene 1579) 11.7 µM | [1] 23.1 µM | [2] 13.1 µM | [3] 81.5 µM | [4] 29 µM | [5] 79.5 µM | [6] 19.9 µM | CYP3A5 (gene 1577) 22.7 µM | [7] 14.6 µM | [8] 7.23 µM | [10] 23.3 µM | [11] 50 µM | [12] 2.78 µM | [14] 20.4 µM
inactive: CYP2C8 (gene 1558) | CYP2C9 (gene 1559) | [9] | [13]

N#CSCSC#N
active: CYP2C8 (gene 1558) 89.4 µM | CYP2C9 (gene 1559) 66.5 µM | CYP2E1 (gene 1571) 82.9 µM | CYP4A11 (gene 1579) 81.5 µM | [1] 77.2 µM | [6] 59.5 µM | [7] 86.2 µM | [8] 90.6 µM | [9] 50 µM | [10] 76.2 µM | [13] 80.6 µM
inactive: [2] | [3] | [4] | [5] | [11] | [12] | [15] | [14]

O=[N+]([O-])c1cc(C(F)(F)F)c(Cl)c([N+](=O)[O-])c1Nc1ncc(C(F)(F)F)cc1Cl
inactive: [2] | [3] | [5] | [12] | [13] | [14]
active: CYP2C8 (gene 1558) 26.8 µM | CYP2C9 (gene 1559) 17.8 µM | CYP2E1 (gene 1571) 13.1 µM | CYP4A11 (gene 1579) 27.6 µM | [1] 30.2 µM | [4] 90.7 µM | [6] 23.1 µM | CYP3A5 (gene 1577) 66.7 µM | [7] 16.4 µM | [9] 23 µM | [10] 24.9 µM | [11] 69.3 µM
